How the values were obtained:
Experiment in all cases: log2 ratio of Biotin-Ahx-Ub-VS probe labelling (fragment/DMSO); higher = less target engagement (more negative = stronger competition), active = hit call of the paper (q ≤ 0.05, log2 ratio ≤ -1)
Settings in all cases: compound concentration: 200 uM; treatment time: 3 h
USP42 = biological target: T1, USP42 (UniProt Q9H9J4)
T1 sequence (whole entry): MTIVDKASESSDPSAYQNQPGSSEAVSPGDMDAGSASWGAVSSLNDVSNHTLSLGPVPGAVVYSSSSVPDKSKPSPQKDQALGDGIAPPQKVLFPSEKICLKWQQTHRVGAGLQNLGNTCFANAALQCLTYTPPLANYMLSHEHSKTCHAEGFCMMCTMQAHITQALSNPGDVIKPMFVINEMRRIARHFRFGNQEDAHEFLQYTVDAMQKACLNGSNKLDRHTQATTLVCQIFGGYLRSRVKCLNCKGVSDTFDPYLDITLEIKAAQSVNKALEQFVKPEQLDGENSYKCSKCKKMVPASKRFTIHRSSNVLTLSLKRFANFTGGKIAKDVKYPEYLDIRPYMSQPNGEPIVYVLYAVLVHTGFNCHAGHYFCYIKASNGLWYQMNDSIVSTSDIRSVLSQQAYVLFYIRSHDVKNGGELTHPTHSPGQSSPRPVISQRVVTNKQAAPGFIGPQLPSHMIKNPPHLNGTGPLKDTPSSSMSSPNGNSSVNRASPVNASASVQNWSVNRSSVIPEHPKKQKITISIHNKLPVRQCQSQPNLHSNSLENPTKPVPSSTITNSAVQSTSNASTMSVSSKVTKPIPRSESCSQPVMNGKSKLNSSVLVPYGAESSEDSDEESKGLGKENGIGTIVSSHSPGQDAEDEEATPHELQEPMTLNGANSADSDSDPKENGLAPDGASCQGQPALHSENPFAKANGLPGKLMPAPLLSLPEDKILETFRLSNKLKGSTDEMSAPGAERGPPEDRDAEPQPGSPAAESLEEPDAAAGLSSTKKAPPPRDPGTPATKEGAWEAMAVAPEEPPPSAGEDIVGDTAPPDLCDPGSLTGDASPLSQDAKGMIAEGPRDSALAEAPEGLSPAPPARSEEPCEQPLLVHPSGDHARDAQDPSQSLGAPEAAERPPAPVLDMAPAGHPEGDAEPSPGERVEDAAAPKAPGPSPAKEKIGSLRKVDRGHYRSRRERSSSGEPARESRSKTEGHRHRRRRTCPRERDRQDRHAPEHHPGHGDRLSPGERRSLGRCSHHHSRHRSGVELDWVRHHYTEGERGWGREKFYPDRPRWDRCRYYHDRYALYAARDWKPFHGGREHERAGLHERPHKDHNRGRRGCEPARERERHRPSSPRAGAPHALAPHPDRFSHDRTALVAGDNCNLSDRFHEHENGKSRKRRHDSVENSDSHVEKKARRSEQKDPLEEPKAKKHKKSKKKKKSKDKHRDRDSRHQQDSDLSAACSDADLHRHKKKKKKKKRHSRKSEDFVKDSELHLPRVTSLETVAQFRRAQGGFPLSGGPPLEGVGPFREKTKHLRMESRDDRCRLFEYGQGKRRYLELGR
Method in brief: (§1)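 HEK293T lysate (495 µg per sample, in Tris/CHAPS/IGEPAL buffer with protease inhibitors) was treated in triplicate with fragment at 200 µM or with DMSO for 3 h. It was then treated with Biotin-Ahx-Ub-VS (0.5 µM final) for 1 h. Labelled DUBs were NeutrAvidin-enriched, digested with LysC and trypsin, and run by diaPASEF LC-MS/MS. Spectronaut label-free quantities were global-median-normalised. Values are average log2 ratios fragment/DMSO by unpaired t-test, using proteins with ≥2 unique peptides.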

USP46 = USP46 (UniProt P62068)
Chain of USP46 (P62068 whole entry): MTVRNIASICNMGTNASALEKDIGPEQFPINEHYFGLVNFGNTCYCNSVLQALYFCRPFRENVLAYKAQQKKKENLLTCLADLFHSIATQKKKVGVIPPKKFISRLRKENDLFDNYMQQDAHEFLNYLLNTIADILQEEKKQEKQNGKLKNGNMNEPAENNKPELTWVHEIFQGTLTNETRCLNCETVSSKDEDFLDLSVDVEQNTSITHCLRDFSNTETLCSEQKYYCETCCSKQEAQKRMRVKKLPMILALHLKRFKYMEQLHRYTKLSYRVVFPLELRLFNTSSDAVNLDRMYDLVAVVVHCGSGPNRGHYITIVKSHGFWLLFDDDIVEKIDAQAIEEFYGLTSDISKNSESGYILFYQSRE
Method in brief: as §1

USP47 = biological target: T2, USP47 (UniProt Q96K76)
T2 sequence (whole entry): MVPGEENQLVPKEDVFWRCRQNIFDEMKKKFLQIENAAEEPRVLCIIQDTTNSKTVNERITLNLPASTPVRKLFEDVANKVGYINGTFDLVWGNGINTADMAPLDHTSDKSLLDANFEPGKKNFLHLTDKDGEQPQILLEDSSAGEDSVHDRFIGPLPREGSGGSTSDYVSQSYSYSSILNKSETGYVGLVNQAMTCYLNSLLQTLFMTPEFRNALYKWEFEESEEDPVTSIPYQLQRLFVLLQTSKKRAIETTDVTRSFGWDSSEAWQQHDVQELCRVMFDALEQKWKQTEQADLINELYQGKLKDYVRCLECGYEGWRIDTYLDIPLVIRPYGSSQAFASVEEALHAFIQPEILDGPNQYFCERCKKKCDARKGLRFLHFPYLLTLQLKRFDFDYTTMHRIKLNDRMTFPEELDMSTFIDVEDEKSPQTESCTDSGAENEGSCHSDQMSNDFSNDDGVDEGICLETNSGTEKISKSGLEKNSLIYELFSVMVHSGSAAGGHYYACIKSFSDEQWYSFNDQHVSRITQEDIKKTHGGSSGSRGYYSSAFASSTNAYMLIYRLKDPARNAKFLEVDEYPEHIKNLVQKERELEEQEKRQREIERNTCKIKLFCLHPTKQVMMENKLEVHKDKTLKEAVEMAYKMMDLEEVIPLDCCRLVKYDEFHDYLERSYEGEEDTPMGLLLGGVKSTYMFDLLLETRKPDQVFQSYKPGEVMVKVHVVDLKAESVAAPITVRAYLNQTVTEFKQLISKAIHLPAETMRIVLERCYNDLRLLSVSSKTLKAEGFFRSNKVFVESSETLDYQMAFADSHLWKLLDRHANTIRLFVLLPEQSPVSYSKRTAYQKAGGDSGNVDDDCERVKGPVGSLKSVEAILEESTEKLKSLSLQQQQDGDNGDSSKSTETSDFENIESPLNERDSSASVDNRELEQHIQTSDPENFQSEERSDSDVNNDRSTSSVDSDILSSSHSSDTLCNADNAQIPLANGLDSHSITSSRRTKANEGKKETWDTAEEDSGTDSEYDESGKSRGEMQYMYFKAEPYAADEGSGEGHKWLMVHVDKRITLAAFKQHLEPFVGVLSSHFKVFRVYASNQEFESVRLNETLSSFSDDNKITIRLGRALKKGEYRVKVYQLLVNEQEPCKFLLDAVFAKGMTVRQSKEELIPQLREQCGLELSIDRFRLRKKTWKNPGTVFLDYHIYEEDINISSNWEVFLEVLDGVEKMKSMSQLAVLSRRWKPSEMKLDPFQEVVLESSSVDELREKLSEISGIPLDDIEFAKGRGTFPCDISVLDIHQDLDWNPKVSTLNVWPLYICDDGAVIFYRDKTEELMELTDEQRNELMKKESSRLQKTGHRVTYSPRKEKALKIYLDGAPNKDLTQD
Method in brief: as §1

USP48 = biological target: T3, USP48 (UniProt Q86UV5)
T3 sequence (whole entry): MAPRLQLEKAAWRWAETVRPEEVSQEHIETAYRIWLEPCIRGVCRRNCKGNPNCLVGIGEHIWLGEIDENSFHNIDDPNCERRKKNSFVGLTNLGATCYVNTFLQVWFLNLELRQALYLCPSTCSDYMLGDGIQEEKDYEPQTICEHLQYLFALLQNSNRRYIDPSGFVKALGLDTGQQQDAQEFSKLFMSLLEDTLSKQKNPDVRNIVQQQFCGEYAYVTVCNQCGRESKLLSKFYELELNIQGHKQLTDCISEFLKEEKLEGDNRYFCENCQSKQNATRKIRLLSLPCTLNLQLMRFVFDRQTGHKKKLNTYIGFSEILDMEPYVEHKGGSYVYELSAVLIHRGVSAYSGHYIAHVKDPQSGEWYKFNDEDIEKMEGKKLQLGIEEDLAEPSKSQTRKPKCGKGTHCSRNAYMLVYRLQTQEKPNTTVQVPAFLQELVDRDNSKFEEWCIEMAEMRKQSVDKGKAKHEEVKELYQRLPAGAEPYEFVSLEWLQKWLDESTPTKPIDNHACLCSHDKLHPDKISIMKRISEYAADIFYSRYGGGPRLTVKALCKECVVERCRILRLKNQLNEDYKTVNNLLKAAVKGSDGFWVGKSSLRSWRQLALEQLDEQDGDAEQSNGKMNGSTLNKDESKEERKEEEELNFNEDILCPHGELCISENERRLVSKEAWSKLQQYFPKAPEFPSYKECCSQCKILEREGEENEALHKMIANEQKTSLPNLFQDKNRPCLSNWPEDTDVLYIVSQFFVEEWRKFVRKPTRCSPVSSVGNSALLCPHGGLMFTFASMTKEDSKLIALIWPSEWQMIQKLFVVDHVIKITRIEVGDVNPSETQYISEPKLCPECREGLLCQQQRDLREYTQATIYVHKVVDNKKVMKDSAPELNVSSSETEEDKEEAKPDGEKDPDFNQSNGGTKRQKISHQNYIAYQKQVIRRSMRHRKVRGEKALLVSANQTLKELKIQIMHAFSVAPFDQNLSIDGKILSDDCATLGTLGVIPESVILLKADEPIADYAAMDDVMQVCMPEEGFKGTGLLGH
Method in brief: as §1

USP5 = biological target: T4, USP5 (UniProt P45974)
T4 sequence (whole entry): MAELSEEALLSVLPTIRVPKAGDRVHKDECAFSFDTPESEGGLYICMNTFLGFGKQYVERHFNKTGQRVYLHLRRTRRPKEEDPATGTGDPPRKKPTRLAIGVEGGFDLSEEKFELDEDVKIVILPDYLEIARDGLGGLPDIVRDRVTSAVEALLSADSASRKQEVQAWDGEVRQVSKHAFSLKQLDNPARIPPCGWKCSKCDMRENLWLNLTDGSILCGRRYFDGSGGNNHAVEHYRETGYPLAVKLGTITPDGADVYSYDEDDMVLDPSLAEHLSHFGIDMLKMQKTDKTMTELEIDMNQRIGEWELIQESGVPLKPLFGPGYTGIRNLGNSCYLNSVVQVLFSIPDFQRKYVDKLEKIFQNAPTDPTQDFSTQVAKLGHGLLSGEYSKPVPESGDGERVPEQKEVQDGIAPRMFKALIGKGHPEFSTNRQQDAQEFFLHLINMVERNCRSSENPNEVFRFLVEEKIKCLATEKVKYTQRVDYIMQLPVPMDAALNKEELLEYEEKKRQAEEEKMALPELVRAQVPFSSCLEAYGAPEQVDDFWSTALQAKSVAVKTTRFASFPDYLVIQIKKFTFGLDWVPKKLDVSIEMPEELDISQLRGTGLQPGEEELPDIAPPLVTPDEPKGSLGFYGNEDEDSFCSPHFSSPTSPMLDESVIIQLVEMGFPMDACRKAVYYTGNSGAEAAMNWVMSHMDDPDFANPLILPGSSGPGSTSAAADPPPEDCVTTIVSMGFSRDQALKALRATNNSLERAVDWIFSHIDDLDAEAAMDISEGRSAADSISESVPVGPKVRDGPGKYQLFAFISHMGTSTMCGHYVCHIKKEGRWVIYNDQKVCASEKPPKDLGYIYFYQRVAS
Method in brief: as §1

USP54 = USP54 (UniProt Q70EL1)
Chain of USP54 (Q70EL1 whole entry): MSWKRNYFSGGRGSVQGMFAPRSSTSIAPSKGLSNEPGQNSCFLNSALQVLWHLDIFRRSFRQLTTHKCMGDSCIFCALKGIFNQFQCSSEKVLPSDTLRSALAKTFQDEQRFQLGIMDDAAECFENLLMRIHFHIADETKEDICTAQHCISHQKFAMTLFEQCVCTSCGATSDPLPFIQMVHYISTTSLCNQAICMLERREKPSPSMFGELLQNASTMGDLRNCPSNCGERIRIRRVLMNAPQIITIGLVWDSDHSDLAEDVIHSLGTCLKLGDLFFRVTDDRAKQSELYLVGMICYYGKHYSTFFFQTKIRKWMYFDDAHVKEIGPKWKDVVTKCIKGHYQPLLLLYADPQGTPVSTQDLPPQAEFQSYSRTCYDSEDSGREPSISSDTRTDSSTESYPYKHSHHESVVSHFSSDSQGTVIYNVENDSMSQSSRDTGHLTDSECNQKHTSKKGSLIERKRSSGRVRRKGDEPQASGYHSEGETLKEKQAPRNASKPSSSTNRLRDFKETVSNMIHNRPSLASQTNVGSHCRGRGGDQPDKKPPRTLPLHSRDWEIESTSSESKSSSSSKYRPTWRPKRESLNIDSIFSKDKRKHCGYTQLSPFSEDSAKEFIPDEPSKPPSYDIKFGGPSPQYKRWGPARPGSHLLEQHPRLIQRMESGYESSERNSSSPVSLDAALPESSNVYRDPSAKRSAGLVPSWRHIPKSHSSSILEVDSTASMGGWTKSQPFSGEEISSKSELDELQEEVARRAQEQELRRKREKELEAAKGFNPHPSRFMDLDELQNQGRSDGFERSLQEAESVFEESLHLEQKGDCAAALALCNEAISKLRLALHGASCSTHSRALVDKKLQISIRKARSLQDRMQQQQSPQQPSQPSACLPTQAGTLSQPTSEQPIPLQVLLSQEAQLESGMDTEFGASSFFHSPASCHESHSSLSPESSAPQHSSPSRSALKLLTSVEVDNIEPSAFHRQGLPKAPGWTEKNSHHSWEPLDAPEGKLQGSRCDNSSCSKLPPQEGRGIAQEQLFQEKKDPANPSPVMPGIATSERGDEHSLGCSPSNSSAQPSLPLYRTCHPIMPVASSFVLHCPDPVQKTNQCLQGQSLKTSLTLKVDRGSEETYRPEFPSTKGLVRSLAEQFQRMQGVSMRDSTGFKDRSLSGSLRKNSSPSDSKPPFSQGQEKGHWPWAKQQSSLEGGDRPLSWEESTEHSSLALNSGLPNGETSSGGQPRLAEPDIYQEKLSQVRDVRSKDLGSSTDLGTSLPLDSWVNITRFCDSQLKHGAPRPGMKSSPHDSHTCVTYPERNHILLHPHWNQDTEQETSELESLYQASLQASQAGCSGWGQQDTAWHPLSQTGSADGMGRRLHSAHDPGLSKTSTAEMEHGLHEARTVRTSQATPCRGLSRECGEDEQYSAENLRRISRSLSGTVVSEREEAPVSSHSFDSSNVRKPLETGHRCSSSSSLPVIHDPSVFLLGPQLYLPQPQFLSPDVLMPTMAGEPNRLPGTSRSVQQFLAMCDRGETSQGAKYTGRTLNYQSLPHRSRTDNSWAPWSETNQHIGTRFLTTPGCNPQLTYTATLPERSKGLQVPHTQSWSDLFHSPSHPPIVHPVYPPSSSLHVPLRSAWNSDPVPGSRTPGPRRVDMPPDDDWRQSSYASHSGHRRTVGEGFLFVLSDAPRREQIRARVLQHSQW
Method in brief: as §1

USP7 = USP7 (UniProt Q93009)
Method in brief: as §1

USP8 = biological target: T5, USP8 (UniProt P40818)
T5 sequence (whole entry): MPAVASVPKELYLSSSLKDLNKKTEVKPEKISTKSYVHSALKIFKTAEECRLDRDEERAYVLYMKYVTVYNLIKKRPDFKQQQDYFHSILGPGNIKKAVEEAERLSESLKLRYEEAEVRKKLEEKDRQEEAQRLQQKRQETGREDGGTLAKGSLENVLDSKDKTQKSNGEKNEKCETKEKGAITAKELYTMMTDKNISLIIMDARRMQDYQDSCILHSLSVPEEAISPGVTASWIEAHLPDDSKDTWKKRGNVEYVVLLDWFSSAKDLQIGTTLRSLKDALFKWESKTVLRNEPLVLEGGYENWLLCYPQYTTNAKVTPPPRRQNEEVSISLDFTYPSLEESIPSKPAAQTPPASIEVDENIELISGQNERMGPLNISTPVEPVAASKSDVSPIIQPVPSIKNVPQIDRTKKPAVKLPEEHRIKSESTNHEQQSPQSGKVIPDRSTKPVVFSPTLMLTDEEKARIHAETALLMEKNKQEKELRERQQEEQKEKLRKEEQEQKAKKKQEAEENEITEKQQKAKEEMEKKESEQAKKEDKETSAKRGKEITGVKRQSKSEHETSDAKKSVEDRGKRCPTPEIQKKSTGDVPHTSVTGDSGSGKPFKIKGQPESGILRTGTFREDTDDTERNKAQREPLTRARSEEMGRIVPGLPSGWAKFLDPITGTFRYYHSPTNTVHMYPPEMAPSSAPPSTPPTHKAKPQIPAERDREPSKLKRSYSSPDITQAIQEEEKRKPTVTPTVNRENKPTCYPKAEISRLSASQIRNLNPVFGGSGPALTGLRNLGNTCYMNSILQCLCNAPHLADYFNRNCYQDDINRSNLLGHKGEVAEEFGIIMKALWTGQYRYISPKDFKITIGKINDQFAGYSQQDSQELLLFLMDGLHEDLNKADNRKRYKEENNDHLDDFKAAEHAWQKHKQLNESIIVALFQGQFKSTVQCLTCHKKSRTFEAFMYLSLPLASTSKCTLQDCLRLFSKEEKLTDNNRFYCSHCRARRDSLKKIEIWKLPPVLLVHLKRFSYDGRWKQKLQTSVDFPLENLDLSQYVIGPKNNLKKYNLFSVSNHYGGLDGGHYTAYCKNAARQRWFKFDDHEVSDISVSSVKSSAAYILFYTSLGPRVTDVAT
Method in brief: as §1

USP9X = USP9X (UniProt Q93008)
Chain of USP9X (Q93008 whole entry): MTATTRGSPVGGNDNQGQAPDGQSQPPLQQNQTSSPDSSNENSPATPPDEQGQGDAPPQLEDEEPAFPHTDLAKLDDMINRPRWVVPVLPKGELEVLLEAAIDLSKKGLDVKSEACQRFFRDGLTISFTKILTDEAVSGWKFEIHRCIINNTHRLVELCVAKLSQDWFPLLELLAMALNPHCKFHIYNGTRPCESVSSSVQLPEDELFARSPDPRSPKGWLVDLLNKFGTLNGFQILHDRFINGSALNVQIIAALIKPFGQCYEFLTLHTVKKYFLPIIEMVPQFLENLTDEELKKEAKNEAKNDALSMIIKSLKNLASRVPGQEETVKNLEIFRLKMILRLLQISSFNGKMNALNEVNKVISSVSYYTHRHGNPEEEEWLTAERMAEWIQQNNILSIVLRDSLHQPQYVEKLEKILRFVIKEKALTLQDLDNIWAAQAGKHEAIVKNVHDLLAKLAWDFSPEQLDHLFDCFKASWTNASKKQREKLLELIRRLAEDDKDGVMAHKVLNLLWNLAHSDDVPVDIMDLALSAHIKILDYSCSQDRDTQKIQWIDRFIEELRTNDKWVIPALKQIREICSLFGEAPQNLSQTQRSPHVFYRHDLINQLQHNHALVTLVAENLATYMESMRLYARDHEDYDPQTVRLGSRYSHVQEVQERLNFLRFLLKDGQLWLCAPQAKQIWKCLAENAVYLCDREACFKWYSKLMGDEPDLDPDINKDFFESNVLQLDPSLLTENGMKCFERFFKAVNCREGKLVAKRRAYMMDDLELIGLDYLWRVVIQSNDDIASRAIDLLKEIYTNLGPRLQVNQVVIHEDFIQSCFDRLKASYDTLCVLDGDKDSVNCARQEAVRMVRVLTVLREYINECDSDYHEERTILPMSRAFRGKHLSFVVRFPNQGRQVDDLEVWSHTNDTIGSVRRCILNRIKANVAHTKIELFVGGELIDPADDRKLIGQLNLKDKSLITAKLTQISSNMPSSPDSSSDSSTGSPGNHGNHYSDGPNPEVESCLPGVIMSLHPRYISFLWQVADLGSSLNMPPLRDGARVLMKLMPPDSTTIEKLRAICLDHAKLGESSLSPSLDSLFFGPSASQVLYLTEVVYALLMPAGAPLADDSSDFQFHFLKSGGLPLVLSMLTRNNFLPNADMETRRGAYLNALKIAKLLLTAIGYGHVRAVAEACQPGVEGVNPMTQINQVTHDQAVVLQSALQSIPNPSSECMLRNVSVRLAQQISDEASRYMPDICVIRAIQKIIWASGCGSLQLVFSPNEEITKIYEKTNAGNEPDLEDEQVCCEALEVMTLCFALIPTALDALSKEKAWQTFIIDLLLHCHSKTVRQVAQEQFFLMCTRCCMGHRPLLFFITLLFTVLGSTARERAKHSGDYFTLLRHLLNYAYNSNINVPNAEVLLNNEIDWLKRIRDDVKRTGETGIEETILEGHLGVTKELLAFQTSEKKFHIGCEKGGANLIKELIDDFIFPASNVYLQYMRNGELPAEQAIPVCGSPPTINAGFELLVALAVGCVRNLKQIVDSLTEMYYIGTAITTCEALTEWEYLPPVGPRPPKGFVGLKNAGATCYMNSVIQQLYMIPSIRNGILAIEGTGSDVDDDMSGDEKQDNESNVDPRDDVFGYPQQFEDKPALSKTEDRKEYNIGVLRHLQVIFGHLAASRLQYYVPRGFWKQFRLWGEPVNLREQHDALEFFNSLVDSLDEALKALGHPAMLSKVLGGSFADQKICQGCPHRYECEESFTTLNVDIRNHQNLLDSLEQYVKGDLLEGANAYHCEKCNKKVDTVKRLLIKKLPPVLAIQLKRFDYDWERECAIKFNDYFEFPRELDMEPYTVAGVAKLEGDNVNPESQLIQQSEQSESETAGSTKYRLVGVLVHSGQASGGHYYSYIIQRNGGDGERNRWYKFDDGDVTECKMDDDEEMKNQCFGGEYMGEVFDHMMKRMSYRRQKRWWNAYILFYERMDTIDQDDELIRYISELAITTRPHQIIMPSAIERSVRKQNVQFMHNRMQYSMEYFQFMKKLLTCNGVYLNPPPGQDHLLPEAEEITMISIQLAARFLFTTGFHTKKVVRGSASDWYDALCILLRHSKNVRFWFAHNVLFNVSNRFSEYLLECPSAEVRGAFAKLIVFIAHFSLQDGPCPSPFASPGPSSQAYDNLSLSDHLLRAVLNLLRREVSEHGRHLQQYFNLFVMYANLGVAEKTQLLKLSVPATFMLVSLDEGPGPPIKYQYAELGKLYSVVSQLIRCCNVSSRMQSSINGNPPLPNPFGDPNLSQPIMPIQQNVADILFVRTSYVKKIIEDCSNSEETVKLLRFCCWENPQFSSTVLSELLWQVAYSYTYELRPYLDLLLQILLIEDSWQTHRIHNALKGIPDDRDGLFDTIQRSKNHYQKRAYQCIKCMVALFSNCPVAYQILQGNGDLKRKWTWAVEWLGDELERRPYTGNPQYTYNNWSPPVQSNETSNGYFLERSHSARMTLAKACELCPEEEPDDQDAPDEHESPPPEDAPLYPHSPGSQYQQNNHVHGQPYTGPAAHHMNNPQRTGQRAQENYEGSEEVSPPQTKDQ
Method in brief: as §1

UniProt O00487 = biological target: UniProt O00487
Chain of UniProt O00487 (O00487 whole entry): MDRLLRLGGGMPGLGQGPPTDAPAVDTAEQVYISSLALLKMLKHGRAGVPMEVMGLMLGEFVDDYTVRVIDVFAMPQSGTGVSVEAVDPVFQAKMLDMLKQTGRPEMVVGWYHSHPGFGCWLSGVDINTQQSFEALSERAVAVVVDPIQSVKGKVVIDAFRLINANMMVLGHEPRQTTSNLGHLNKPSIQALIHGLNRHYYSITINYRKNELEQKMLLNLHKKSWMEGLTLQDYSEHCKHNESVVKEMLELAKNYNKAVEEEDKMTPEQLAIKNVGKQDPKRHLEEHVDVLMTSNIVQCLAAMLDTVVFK
Method in brief: as §1

Measured: log2 ratio of Biotin-Ahx-Ub-VS probe labelling

O=C(CCl)N1CCOCCC1c1ccccc1 (stereo not given)
inactive: USP42 0.345 | USP46 -0.0581 | USP47 -0.596 | USP48 0.0099 | USP5 0.135 | USP54 0.504 | USP7 -0.526 | USP8 -0.109 | USP9X -0.168 | UniProt O00487 -0.00106
